Screening results from PubChem.
Hits are enriched below; roughly 2.1% of the tested compounds scored in any of these assays.
HIF-2a inh = HIF-2a reporter inhibitors, primary screen, luminescence, 786-0 RCC cells | 786-0 RCC cells HIF-2a reporter, luciferase luminescence, overnight | actives 0.72% (n = 360,000) | AID 624352, 2012 | inhibition, % at 18.8 µM;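 active = inhibition of the luminescence signal of 40% or more relative to plate controls, in a single-dose primary screen at 18.75 µM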
PAX8 reporter = inhibitors of PAX8-driven TPO luciferase reporter, primary screen, RMG-I cells, single concentration; SteadyGlo, 24 h; inhibition, % at 12.6 µM; actives 1.2% (n = 360,000); AID 652154, 2013;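 active = mean replicate inhibition at least 60% with every replicate also reaching 60%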;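 note: luciferase light reporting Pax8 driven TPO promoter activity; plate controls were median of neutral control wells for no effect and mitoxantrone controls for full effect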
EWS-Fli block = EWS/Fli-driven NR0B1 reporter inhibitors, primary screen, A673 cells, NR0B1 luciferase, luminescence, MLPCN library | viability-normalised | inhibition, % at 12.6 µM | actives 0.67% (n = 350,000) | AID 651661, 2012;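 active = mean inhibition of at least 50% after viability correction, with every replicate also passing that limit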;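 note: firefly luciferase signal divided by Alamar Blue viability fluorescence both relative to DMSO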
CF NFkB inh = inhibitors of PAF-induced NF-kB signaling, primary screen, cell-based, GFP fluorescence, uHTS | inhibition, % at 5 µM | actives 0.86% (n = 360,000) | AID 588850, 2011 | KKLEB NF-kB-GFP reporter, GFP fluorescence overnight;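 active = at least 50% inhibition at 5 µM, scaled per plate between neutral and stimulator controls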;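 note: PAF is a Pseudomonas aeruginosa culture filtrate used as stimulus; plate controls were PAF-stimulated DMSO wells for no effect and unstimulated DMSO wells for full effect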
KKLEB cytotox = cytotoxicity in KKLEB CF airway cells, primary screen, cytotoxicity control for CF NF-kB inhibitor project, cell-based, uHTS, fluorescence assay plates. activity change (cytotoxicity), % at 5 µM. actives 0.36% (n = 360,000). KKLEB CF airway cells viability, ATPlite luminescence, overnight; stronger effect = lower value; cells stimulated with P. aeruginosa culture filtrate. AID 602141, 2011;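 active = corrected activity change at or below -50% at 5 µM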
Active calls of the source: *.

What do the screens show for `CCCC#Cc1ccc2c(c1)[C@@H]1[C@@H](CCN1S(=O)(=O)c1cccc(F)c1)[C@@H](CO)N2C`?
PAX8 reporter: 66.6*; EWS-Fli block: 13.8

Results for C=CCNC(=O)[C@H]1[C@@H]2C(=O)O[C@@H](c3ccccc3)[C@@H](c3ccccc3)N2[C@@H](c2ccccc2OCCO)[C@]12C(=O)Nc1ccc(C#CC3(O)CCCCCC3)cc12 ?
PAX8 reporter: 99.1*; EWS-Fli block: 20.5

What do the screens show for `C[C@H]1CCCCO[C@@H](CN(C)CC2CCCCC2)[C@@H](C)CN([C@@H](C)CO)C(=O)c2cc(NC(=O)CCCN(C)C)ccc2O1`?
PAX8 reporter: -8.5; EWS-Fli block: -1.4

What do the screens show for `C=CCNC(=O)[C@@H]1[C@H]2C(=O)O[C@H](c3ccccc3)[C@H](c3ccccc3)N2[C@H](c2ccccc2OCCO)[C@@]12C(=O)N(C(=O)OCCOC)c1ccc(C#CC3(O)CCCCCC3)cc12`?
PAX8 reporter: 71.4*; EWS-Fli block: 14.3

How did CSc1nnc(NC(=O)c2ccc3c(c2)OCO3)s1 do in these assays?
HIF-2a inh: -12.9; PAX8 reporter: -98.1; EWS-Fli block: 61.7*; CF NFkB inh: -8.3; KKLEB cytotox: 0.1

What do the screens show for `CCN(CC)c1ccc2c(C)cc(=O)oc2c1`?
HIF-2a inh: -57.5; EWS-Fli block: 2.3; CF NFkB inh: 6.3; KKLEB cytotox: -1.0

How did CN(C)CCNC(=O)c1cccc2nc3cccc(F)c3nc12 do in these assays?
HIF-2a inh: -4.2; PAX8 reporter: 7.3; EWS-Fli block: 56.2*; CF NFkB inh: -32.0; KKLEB cytotox: -2.7

What do the screens show for `COc1ccc(-n2sc3c(c2=S)-c2cc(OC)ccc2NC3(C)C)cc1`?
HIF-2a inh: 41.4*; CF NFkB inh: 9.4; KKLEB cytotox: -7.9

How did CC(=O)NC[C@H]1[C@H](c2ccc(-c3ccccc3F)cc2)[C@@H](CO)N1C(C)=O do in these assays?
PAX8 reporter: -16.8; EWS-Fli block: -9.9

Results for O=C1CC2(CCN(C(=O)C(=O)c3c[nH]c4ccccc34)CC2)Oc2ccccc21 ?
HIF-2a inh: 5.1; PAX8 reporter: 5.3; CF NFkB inh: 84.4*; KKLEB cytotox: -100.0*

Results for Cc1cccc(NC(=O)C23CCC(C)(C(=O)O2)C3(C)C)c1 (stereo not given) ?
HIF-2a inh: 10.2; PAX8 reporter: 16.4; EWS-Fli block: -5.9; CF NFkB inh: -5.6; KKLEB cytotox: -4.6

Results for C[C@H](NC(=O)C[C@H]1CC[C@H](NC(=O)Nc2ccc3c(c2)OCO3)[C@H](CO)O1)c1ccccc1 ?
PAX8 reporter: 5.6; EWS-Fli block: 2.7

How did CC(CCc1ccccc1)NC(=O)COC(=O)c1ccc([N+](=O)[O-])cc1 (stereo not given) do in these assays?
HIF-2a inh: 16.4; PAX8 reporter: -2.9; EWS-Fli block: -0.4; CF NFkB inh: -21.1; KKLEB cytotox: 0.0

Results for CCCC#Cc1cnc2c(c1)C(=O)N([C@@H](C)CO)C[C@@H](C)[C@H](CN(C)C(=O)c1cccc(F)c1)O2 ?
PAX8 reporter: 14.5; EWS-Fli block: -36.5

Results for COc1cccc(S(=O)(=O)N2CCCCN3[C@@H](CO)[C@H](c4ccc(C#CC(C)C)cc4)[C@@H]3C2)c1 ?
PAX8 reporter: 65.4*; EWS-Fli block: 13.7

Results for C[C@@H]1CN([C@H](C)CO)C(=O)c2cc(NC(=O)CCC(F)(F)F)ccc2O[C@@H](C)CCCCO[C@H]1CN(C)C(=O)Nc1cccc2ccccc12 ?
PAX8 reporter: 47.6; EWS-Fli block: 5.6

How did CC(C)(C)OC(=O)NCCCCCc1cn([C@@H](CO)C(=O)NCCCCCCCCCCC(=O)N2CCN(C(=O)OC(C)(C)C)CC2)nn1 do in these assays?
HIF-2a inh: -64.5; PAX8 reporter: 40.8; EWS-Fli block: 14.7; CF NFkB inh: 8.3; KKLEB cytotox: 4.9

Results for O=C(Nc1ccc(F)cc1)N1C[C@H]2[C@@H](c3ccccc31)[C@@H](CO)N2C(=O)c1ccc(F)cc1 ?
PAX8 reporter: -2.9; EWS-Fli block: 2.0

What do the screens show for `CCOc1ccc(S(=O)(=O)NCc2ccccn2)cc1NC(=O)c1ccccc1`?
HIF-2a inh: -0.3; PAX8 reporter: 13.2; EWS-Fli block: 58.0*; CF NFkB inh: 37.8; KKLEB cytotox: -16.3

How did O=C(CN1C(=O)C(=O)c2ccccc21)OCN1C(=O)c2ccccc2C1=O do in these assays?
HIF-2a inh: 9.4; PAX8 reporter: -15.9; EWS-Fli block: 11.4; CF NFkB inh: 5.1; KKLEB cytotox: -10.9

Results for CC(=O)Oc1ccc(N2C(=O)c3cccc4c([N+](=O)[O-])ccc(c34)C2=O)cc1 ?
HIF-2a inh: 16.1; PAX8 reporter: 44.1; EWS-Fli block: 66.3*; CF NFkB inh: 14.5; KKLEB cytotox: 0.1

What do the screens show for `Cc1ccc(/C=C2\SC(=S)N(CCCC(=O)Nc3cccnc3)C2=O)cc1`?
HIF-2a inh: 70.3*; CF NFkB inh: -1.5; KKLEB cytotox: 4.7

What do the screens show for `CC(=Nc1ccccc1)C1=C(O)C(Cc2ccc(O)cc2)NC1=O` (stereo not given)?
HIF-2a inh: 18.6; PAX8 reporter: 66.6*; EWS-Fli block: 33.0; CF NFkB inh: 43.8; KKLEB cytotox: -20.9

How did CCC(=O)Nc1ccc2c(c1)C(=O)N(C)[C@H]1CC[C@H](CC(=O)N[C@H](C)c3ccccc3)O[C@H]1CO2 do in these assays?
PAX8 reporter: 3.2; EWS-Fli block: -5.9

How did COc1cc(OC)cc(C(=O)c2c(C)c(C#N)c3ccccn23)c1 do in these assays?
HIF-2a inh: -6.5; PAX8 reporter: 10.4; EWS-Fli block: 58.3*; CF NFkB inh: 32.3; KKLEB cytotox: -17.1

What do the screens show for `CO[C@H]1CN(C)C(=O)c2ccc(NC(=O)C3CCCCC3)cc2OC[C@H](C)NC[C@H]1C`?
PAX8 reporter: 0.0; EWS-Fli block: 1.8

How did CCCCC(=O)NC(c1ccccc1Cl)c1ccc2cccnc2c1O (stereo not given) do in these assays?
HIF-2a inh: 12.6; PAX8 reporter: 85.3*; EWS-Fli block: 28.9; CF NFkB inh: 2.2; KKLEB cytotox: -10.9

What do the screens show for `C[C@H]1CN([C@@H](C)CO)C(=O)c2cc(-c3cccc(C#N)c3)cnc2O[C@@H]1CN(C)C(=O)C1CCC1`?
PAX8 reporter: -0.4; EWS-Fli block: 3.3

Results for c1ccc(-c2cn3nc(-c4ccccc4)sc3n2)cc1 ?
HIF-2a inh: -71.2; CF NFkB inh: -9.0; KKLEB cytotox: -60.3*

How did CC[n+]1c(/C=C/c2ccc(N(C)C)cc2)ccc2ccccc21 do in these assays?
HIF-2a inh: -41.0; PAX8 reporter: 89.6*; EWS-Fli block: 47.7; CF NFkB inh: -35.0; KKLEB cytotox: -13.4

Results for COc1ccc(C)cc1Nc1n[n+](-c2ccccc2)c(-c2c(OC)ccc3ccccc23)s1 ?
HIF-2a inh: -26.5; PAX8 reporter: 84.2*; EWS-Fli block: 37.3; CF NFkB inh: 38.1; KKLEB cytotox: -5.9

Results for CN1C(=O)c2cc(NC(=O)Nc3ccccc3F)ccc2OC[C@@H]2O[C@H](CC(=O)O)CC[C@@H]21 ?
PAX8 reporter: -3.0; EWS-Fli block: 1.2
